From PubChem
Sampled rows, rich in hits. Any-hit rate of the full collection: about 3.5%.
Pf apPOL inh – Pf-apPOL DNA polymerase inhibition; inhibition, % at 10 µM; AID 1794808; Recombinant Pf-apPOL, molecular beacon fluorescence, 1.5 h; 210,000 compounds, 0.25% hits
mHTT CaM bind – disrupts binding of mutant huntingtin to calmodulin. AID 1671202. AlphaScreen His-mHTT/GST-CaM binding, luminescence. inhibition, % at 15 µM. 190,000 compounds, 3.6% hits. P42858
Target sequence (P42858 whole entry, looked up, change not shown): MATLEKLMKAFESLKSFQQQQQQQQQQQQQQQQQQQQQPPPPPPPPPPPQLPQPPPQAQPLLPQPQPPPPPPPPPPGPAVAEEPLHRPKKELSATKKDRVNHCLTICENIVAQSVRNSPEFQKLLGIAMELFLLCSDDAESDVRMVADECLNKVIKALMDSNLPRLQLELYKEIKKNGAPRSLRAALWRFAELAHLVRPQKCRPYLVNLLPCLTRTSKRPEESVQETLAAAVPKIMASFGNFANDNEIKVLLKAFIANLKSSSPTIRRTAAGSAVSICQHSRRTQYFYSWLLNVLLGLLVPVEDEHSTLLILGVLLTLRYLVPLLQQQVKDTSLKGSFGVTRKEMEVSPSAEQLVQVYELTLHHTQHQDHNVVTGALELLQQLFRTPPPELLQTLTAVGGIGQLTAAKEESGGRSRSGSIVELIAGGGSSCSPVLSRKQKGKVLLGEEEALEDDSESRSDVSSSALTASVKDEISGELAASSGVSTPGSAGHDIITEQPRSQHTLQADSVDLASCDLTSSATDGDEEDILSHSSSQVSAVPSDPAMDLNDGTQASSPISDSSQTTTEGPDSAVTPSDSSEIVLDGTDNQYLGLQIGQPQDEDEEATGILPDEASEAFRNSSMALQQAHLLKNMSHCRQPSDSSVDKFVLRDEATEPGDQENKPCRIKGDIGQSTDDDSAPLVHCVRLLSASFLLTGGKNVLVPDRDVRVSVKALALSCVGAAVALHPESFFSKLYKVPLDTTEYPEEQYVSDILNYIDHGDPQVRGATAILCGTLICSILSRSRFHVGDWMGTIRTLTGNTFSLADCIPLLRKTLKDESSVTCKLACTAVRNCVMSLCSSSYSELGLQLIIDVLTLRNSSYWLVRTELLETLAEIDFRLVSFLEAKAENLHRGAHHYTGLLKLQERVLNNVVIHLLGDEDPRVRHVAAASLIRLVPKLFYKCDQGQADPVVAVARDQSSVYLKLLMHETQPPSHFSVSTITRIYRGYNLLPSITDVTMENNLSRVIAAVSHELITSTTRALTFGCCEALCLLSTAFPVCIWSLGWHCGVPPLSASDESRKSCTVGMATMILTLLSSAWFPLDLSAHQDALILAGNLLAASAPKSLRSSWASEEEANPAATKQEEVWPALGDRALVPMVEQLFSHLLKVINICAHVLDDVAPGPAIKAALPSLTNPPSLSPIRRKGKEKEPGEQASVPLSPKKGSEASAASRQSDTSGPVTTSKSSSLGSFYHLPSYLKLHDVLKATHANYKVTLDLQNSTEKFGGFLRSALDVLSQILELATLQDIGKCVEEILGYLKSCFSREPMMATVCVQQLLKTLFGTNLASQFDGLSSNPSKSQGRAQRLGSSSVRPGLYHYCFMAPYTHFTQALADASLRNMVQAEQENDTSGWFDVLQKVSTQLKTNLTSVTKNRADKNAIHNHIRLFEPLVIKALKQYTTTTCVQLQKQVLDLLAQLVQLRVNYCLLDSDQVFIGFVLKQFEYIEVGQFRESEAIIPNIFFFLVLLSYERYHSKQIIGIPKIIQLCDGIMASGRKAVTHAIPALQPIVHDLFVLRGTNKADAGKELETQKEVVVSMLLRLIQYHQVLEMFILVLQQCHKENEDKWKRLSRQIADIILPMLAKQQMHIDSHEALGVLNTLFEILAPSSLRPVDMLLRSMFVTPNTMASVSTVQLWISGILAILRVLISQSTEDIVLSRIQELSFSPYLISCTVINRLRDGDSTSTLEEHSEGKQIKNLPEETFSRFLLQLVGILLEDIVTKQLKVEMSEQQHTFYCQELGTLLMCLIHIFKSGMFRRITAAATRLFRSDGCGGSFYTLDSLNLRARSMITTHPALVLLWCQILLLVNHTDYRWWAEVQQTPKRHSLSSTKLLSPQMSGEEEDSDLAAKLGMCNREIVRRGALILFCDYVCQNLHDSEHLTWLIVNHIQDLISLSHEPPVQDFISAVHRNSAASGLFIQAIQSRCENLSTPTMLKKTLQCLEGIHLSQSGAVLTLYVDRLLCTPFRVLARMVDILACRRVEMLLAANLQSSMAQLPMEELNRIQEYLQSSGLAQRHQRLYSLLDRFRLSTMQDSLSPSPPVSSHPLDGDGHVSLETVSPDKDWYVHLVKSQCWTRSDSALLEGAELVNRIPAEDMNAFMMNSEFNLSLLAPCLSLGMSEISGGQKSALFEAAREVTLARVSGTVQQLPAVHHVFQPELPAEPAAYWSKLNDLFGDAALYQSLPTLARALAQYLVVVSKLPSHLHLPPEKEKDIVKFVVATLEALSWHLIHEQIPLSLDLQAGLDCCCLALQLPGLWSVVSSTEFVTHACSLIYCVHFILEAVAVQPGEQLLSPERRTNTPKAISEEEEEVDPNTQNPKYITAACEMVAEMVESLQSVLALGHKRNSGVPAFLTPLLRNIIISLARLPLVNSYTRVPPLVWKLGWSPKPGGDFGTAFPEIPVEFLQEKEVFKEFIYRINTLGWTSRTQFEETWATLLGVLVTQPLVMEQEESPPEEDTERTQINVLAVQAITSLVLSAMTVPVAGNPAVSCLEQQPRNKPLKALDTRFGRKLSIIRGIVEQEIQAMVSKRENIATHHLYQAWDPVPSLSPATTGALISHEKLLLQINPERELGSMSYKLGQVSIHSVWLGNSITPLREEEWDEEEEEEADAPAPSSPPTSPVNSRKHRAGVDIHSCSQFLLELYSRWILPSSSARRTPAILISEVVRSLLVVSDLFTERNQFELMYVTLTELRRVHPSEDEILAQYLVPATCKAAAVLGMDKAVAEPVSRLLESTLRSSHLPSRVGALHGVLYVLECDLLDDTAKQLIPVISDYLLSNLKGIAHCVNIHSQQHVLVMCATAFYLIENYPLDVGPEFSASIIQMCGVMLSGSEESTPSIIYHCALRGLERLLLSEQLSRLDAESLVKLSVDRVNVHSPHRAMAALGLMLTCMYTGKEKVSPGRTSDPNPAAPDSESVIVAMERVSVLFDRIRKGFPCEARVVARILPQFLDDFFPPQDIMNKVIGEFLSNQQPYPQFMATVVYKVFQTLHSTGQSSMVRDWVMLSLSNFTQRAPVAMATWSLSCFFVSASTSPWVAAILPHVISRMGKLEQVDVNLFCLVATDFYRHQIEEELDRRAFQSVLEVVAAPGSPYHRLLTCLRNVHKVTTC
Hits are given with their value; i = inactive; nt = no result shown. Rule as the data show it: active = inhibition above about 50%; inactive = the rest.

SMILES	Pf apPOL inh	mHTT CaM bind
Cc1ccc(S(=O)(=O)N=C2C=CC(=O)C=C2)c(C)c1	i	i
N#Cc1c(N=Cc2cccnc2)sc2c1CCCC2	i	55
O=Cc1[nH]c2ccccc2c1Nc1ccc([N+](=O)[O-])cc1	i	100.2
CCCn1c2ccccc2c2nnc(SCC(=O)NC(C)c3ccccc3)nc21 (configuration not stated)	i	i
O=C1CC(c2cccs2)CC2=C1C(c1ccc(Cl)s1)Nc1ccccc1N2 (configuration not stated)	i	i
COc1ccc(C2Oc3ccccc3C3=C2C(c2cccs2)n2ncnc2N3)cc1OC (configuration not stated)	i	56
O=C(Cn1nc(-c2ccc(Cl)cc2)c2ccccc2c1=O)NCc1ccccn1	i	i
CCN(c1cccc(C)c1)C(C(=O)Nc1ccc(OC)cc1)c1cc2c(cc1[N+](=O)[O-])OCO2 (configuration not stated)	i	i
Cc1ccccc1Cn1c(=N)n(CC(O)c2ccc(Cl)c(Cl)c2)c2ccccc21 (configuration not stated)	i	100.2
CC(=O)NCC(=O)N(C)C(C(=O)Nc1ccc2c(c1)OCO2)c1ccccc1 (configuration not stated)	i	i
Cc1ccccc1OCC(=O)O	i	i
COc1ccc(NC(=O)C2CCN(c3cc(=O)n(C)c(=O)n3C)CC2)cc1OC	i	i
CC(C)CNC(=O)c1ccc2c(c1)N(C)C(=O)CS2	i	i
O=C(Nc1cccc(NC(=O)c2ccncc2)c1)c1ccncc1	99	i
O=C(Oc1ccc2c(c1)OC(=Cc1cccc(Br)c1)C2=O)c1ccco1	i	i
COc1ccc(OCC2CN(C(=O)c3ccc(C)cc3)CCO2)cc1 (configuration not stated)	i	i
CCN(CC)c1ccc(C2Oc3nc(SC)nnc3-c3ccccc3N2C(C)=O)c(OC)c1 (configuration not stated)	i	59
CCOC(=O)C(=O)NCC(c1ccc2c(c1)OCO2)N1CCOCC1 (configuration not stated)	i	i
Cc1cccc(N=c2scc(-c3ccc(F)cc3)n2CCO)c1	i	65.0
Cc1ccc2nc(/C(C#N)=C/c3ccc(-c4cc([N+](=O)[O-])ccc4O)o3)[nH]c2c1	i	55.5
O=S(=O)(Cc1ccccc1)N1CCN(Cc2noc3ccccc23)CC1	i	i
COc1ccc(C(C(=O)Nc2ccc3c(c2)OCO3)N(C)C(=O)Cc2c[nH]c3ccccc23)cc1 (configuration not stated)	i	75
O=C(NCCN1CCC(Cc2ccccc2)CC1)c1ccc2c(c1)NC(=O)C1CCCCN21 (configuration not stated)	i	97
O=C(c1nc(-c2cccc(F)c2)n2c1CCCCC2)N1CCN(c2ccccc2)CC1	i	78.0
COc1ccccc1N1CCN(C/C=C/c2ccc(N(C)C)cc2)CC1	i	62
SMILES	Pf apPOL inh	mHTT CaM bind
O=C(Nc1ccc2c(c1)OCO2)N1CC2CCCN2c2ccccc21 (configuration not stated)	i	81
COc1ccc(-c2nnc(NC(=O)c3ccc(S(=O)(=O)N4CCOCC4)cc3)o2)cc1	i	i
O=C(Nc1nccs1)C1COc2ccccc2O1 (configuration not stated)	i	i
Cc1ccccc1-c1nc(C2CCN(S(=O)(=O)c3ccc(F)cc3)CC2)no1	i	i
CN(C)c1ccc(Cc2ccc(N(C)C)cc2)cc1	i	nt
COc1ccc(-c2nnc(NC(=O)c3ccc(S(=O)(=O)N4CCCCC4)cc3)o2)cc1	74	i
CNc1nccc(N2CCC(CC(=O)N3CCN(c4cccc(C)c4)CC3)CC2)n1	i	i
COc1ccc(/C=C2\C(=O)Nc3ccc(Br)cc32)c(OC)c1OC	i	100
Cc1ccc(/C=C2\CS/C(=C\c3ccc(C)o3)C2=O)o1	i	100
COc1ccc(C)cc1NC(=O)N1CCC2(CC1)Nc1ccccc1-n1cccc12	i	i
O=C(Nc1nnc2ccccn12)c1ccccc1C(F)(F)F	i	i
CC(C)(C)n1nc2c(c1NC(=O)c1cccc([N+](=O)[O-])c1)CSC2	i	67
CC(NC(=O)CC(C)(C)C)C(=O)N1CCN(c2ccccn2)CC1 (configuration not stated)	i	i
CCOc1cc(-c2ccc(OCc3ccccc3)c(OC)c2)cc(=O)c2c(C)oc(C)c12	i	70
Nc1c(C(=O)Nc2ccc(Cl)cc2Cl)sc2[nH]c(=O)c(C(=O)O)cc12	i	i
COc1ccc(C2N=C(c3ccc4c(c3)OCO4)CC(c3ccccc3O)N2)cc1 (configuration not stated)	i	i
COc1ccc2c(c1)CN(CCc1ccc(Cl)cc1)CO2	i	i
CC(C)NC(=O)c1ccc(OCC2CCN(C(=O)c3ccc(F)cc3F)CC2)cc1	i	i
COCOCCn1cc(CN2CCS(=O)(=O)N(Cc3ccc(-c4ccc(C)cc4)cc3)C(CC(C)C)C2=O)nn1 (configuration not stated)	i	i
Cc1nn(-c2ccc(F)cc2)c2nc(N3CCC(NC(=O)C(C)C)CC3)sc12	i	i
O=C(/C=C/c1ccccn1)c1ccc(NC(=O)c2ccco2)cc1	i	i
COc1cc(/C=C(\C#N)c2ccc([N+](=O)[O-])cc2)ccc1O	i	i
COc1ccc(NC(=O)N2CCCC2c2nc(-c3ccc(F)cc3F)no2)cc1Cl (configuration not stated)	i	i
Cc1cc(C)cc(C(=O)N2CCCC(COc3ccc(C(=O)N4CCOCC4)cc3)C2)c1 (configuration not stated)	i	i
O=C(CN1CCOCC1)N1N=C(c2ccccc2)CC1c1ccc(Cl)cc1 (configuration not stated)	i	i
SMILES	Pf apPOL inh	mHTT CaM bind
ONC=Nc1nnc(Cc2ccc(F)cc2)s1	i	nt
O=C1S/C(=C\c2ccc(O)c([N+](=O)[O-])c2)C(=O)N1c1ccccc1	i	i
COc1cccc(C2CC(c3cccc(Cl)c3)n3ncnc3N2)c1 (configuration not stated)	i	i
Cc1ccc(O)c(N=Cc2cccc([N+](=O)[O-])c2O)c1	i	i
CCCCC[C@@H](C)N1C[C@@H](COCc2ccccc2)Oc2cc(N3CC[C@H](N(C)C)C3)ccc2S1(=O)=O	i	100.2
Cc1ccc(C(=O)Nc2ccc3c(c2)OCO3)c(Cl)c1	i	i
C=CCc1ccc(OCC(O)CN2CCN(c3ccccc3)CC2)c(OC)c1 (configuration not stated)	i	i
Cc1cc(C)nc(SCC(=O)c2ccc(C(C)C)cc2)n1	i	i
COc1cc(OC)c2c(-c3ccccc3)cc(=O)oc2c1C(CC(=O)N1CCCC1)c1ccc(N(C)C)cc1 (configuration not stated)	i	90
Cc1ccc(CNC(=O)c2ccc3ncnc(N4CCCC4)c3c2)cc1	i	i
c1ccc(C2CCC(NCCc3c[nH]c4ccccc34)CC2)cc1 (configuration not stated)	i	77
Cc1cccc(C2SC(=O)NC3=C2C(=O)c2ccccc23)c1 (configuration not stated)	i	i
O=C1N(Cc2cc(=O)n3ccccc3n2)c2ccccc2C12OCCCO2	i	52
Cc1ccccc1C(=O)c1cn[nH]c1-c1ccccc1O	i	i
Cc1ccc(Nc2nc(-c3ccc(F)cc3)cs2)cc1Cl	i	64
Cc1ccc(N=Cc2cc3c(cc2[N+](=O)[O-])OCO3)cc1I	i	55
Cc1ccccc1C1CCCN1C(=O)Cc1ccccc1Cl (configuration not stated)	i	i
COc1ccc(-c2csc(NCc3ccccc3)n2)cc1	nt	i
COc1ccc(C2CC(=O)Oc3c(C(CCN4CCOCC4)c4cc(OC)c(OC)c(OC)c4)c(OC)cc(OC)c32)cc1 (configuration not stated)	i	i
COc1cc(OC)c(OC)cc1C=C1Oc2c(ccc3c2CN(CCN2CCOCC2)CO3)C1=O	i	i
